A selection: hits, their analogues and other compounds. The true share with any hit is near 5.7%.
BAZ2B inh: inhibitors of human BAZ2B bromodomain. Q9UIF8. AID 504333. 4.4% of 360,000 active. Potency, µM (highest dose often 114 µM), for inactives: top-dose activity change, negative = inhibition, actives largely listed as inhibitors. AlphaScreen BAZ2B-H3K14Ac peptide displacement; also: potency is read from the fitted curve at half-maximal effect; % is scaled to controls: 0 for no effect and ±100 for the full control effect; nearly all actives have a fitted effect of over 60% in size
Target sequence (Q9UIF8 whole entry, looked up): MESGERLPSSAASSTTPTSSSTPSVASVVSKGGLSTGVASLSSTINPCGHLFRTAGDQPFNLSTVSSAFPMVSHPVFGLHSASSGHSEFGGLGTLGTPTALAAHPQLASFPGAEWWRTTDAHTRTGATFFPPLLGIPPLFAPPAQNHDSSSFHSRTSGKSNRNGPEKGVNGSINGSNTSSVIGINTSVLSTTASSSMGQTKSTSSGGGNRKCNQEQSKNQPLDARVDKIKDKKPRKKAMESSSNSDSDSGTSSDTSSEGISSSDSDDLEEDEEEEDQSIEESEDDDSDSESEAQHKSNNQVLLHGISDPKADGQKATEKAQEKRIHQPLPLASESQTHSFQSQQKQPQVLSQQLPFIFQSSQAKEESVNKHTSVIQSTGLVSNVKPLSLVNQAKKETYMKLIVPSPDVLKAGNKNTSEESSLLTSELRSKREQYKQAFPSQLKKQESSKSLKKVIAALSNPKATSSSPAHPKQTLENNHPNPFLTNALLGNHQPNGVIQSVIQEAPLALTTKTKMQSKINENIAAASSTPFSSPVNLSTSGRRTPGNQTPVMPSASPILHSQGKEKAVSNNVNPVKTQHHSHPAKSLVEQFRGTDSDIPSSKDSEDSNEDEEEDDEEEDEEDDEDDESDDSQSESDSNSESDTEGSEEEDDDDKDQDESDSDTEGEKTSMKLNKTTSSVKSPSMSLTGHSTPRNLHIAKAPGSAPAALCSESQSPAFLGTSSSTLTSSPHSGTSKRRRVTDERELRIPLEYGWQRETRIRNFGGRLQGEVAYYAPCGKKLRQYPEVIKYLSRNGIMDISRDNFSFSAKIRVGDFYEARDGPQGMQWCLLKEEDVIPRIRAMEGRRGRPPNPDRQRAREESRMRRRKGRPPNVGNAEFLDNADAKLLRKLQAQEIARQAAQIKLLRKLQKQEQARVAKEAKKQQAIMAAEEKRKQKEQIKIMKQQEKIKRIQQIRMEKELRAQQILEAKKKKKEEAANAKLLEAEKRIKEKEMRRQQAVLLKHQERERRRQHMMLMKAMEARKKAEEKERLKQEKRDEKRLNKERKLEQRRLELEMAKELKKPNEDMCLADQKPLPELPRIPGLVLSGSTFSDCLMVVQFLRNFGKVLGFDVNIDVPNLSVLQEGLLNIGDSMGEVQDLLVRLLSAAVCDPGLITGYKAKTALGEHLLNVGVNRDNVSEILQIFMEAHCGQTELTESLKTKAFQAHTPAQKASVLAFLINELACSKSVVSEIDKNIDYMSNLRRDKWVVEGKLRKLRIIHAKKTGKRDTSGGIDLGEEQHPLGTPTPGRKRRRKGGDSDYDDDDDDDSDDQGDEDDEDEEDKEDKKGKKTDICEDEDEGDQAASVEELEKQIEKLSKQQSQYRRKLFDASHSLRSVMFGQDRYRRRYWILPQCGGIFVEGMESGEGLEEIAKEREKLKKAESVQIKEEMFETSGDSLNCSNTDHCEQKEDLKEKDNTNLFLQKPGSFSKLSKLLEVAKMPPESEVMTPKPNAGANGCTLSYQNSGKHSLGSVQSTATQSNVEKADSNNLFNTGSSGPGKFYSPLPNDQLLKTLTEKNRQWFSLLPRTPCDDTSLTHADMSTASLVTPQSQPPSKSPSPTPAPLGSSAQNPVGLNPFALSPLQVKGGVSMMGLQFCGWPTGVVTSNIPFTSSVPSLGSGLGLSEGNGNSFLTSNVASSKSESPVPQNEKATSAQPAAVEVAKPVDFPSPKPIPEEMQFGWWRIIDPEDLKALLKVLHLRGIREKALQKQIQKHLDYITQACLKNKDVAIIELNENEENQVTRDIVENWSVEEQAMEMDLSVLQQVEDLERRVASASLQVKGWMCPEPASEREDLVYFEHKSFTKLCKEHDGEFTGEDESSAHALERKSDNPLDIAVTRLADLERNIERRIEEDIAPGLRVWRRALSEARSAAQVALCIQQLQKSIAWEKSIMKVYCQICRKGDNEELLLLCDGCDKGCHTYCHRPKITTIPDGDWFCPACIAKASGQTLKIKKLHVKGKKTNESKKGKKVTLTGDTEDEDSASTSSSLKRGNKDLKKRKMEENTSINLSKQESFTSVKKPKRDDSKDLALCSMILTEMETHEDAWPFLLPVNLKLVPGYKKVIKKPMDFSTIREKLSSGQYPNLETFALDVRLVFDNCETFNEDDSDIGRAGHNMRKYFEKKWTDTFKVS
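Inhibition is scored as reduced AlphaScreen emission. The BAZ2B/b-H3(5-23)K14Ac complex (50 nM each) in PBS pH 7.4, 0.01% Tween-20 meets compound (up to 110 uM) for 30 min at RT before bead addition.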
L3MBTL1 inh: L3MBTL1 (human) inhibition; Potency, µM (top dose mostly 57.1 µM), without a hit: top-dose activity, negative = inhibition, usual class: inhibitors; AlphaScreen L3MBTL1–H3K9me1 peptide binding; 0.66% of 230,000 active; Q9Y468; also: potency is read from the fitted curve at half-maximal effect; % is scaled to controls: 0 for no effect and ±100 for the full control effect; nearly all actives have a fitted effect of over 60% in size
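AlphaScreen assay: L3MBTL1 (50 nM final) was preincubated 30 min at room temperature with biotinylated H3(1-15)K9me1 peptide (75 nM final), then 30 min with library compounds; streptavidin donor and nickel chelate acceptor beads (10 ug/mL final) added, 30 min dark.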
JMJD2A Tudor: inhibitors of human JMJD2A Tudor domain. O75164. AlphaScreen JMJD2A-Tudor / H3K4me3 peptide binding. Potency, µM (doses to about 114 µM), for inactives: top-dose activity change, negative = inhibition, hits mostly inhibitors. 4.4% of 390,000 active; also: potency is read from the fitted curve at half-maximal effect; % is scaled to controls: 0 for no effect and ±100 for the full control effect; nearly all actives have a fitted effect of over 50% in size
PI5P4Ka inh: blocks human PI5P4K alpha kinase activity; 1.2% of 330,000 active; PI5P4Kalpha enzyme, ADP-Glo luminescence, 60 min; hits give low values; P48426; max response, %; active = max response of -50% or lower; inconclusive = between -30% and -50%; inactive = -30% or higher; also: value at the top dose of about 77 µM; % is scaled to controls: 0 for no effect and ±100 for the full control effect
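Human PI5P4Kalpha with substrate in 0.038 M HEPES pH 7.4, 0.28 mM EGTA, 0.1% CHAPS, 5% DMSO; reaction started with 5 microM ATP (final), 60 min at room temperature. ADP formed read by ADP-Glo luminescence.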
KDM4E inh: JMJD2E (human) inhibition; B2RXH2; JMJD2E catalytic domain, FDH-coupled NADH fluorescence (FDH is formaldehyde dehydrogenase); Potency, µM (titrated, usually from 57.1 µM), for the others: at the top dose activity change, negative = inhibition, hits mostly inhibitors; 1.6% of 230,000 active; active = well fitted inhibition curve with a large enough effect, not every such curve was filed as active; inconclusive = small, poorly fitted or top-dose-only effect, or another doubt; inactive = no such curve, though single readings can be large or run the other way;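 also: potency is read from the fitted curve at half-maximal effect; 0% = wells with enzyme and -100% = buffer wells without enzyme; nearly all actives have a fitted effect of over 50% in size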
HP1b chromo inh: HP1-beta chromodomain-methylated histone interaction inhibition; P83916; AlphaScreen HP1-beta / biotin-H3K9me3 peptide binding; 0.56% of 390,000 active; AID 540317; Potency, µM (doses to about 114 µM), for inactives: at the highest dose activity change, negative = inhibition, usual class: inhibitors; also: potency is read from the fitted curve at half-maximal effect; nearly all actives have a fitted effect of over 70% in size
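Compound inhibition of the preformed complex between 50 nM HP1-beta and 50 nM biotinylated H3K9me3 peptide was read by AlphaScreen. Buffer was PBS pH 7.4 with 0.01% Tween-20. Incubations ran 30 min at room temperature, with 10 ug/mL donor/acceptor beads.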
The depositor's hits bear a star; u = inconclusive; x = not tested or not shown; [ ] = dose if it differs, or a comment. Unless noted, calls follow the shape of the dose curve; as a rule, active = well fitted inhibition curve with a large enough effect; inconclusive = small, poorly fitted or top-dose-only effect; inactive = no such curve, though single readings can be large or run the other way.

SMILES	BAZ2B inh	L3MBTL1 inh	JMJD2A Tudor	PI5P4Ka inh	KDM4E inh	HP1b chromo inh
NNC(=O)CCCCCCCCCCOCCCCO	-6%	8%	-18%	5	-1%	-10%
CC1Oc2ccccc2OC1(O)c1ccc2ccccc2n1 (stereo unspecified)	2%	2%	u	-7	0%	2%
Cc1ccnc(NC(=S)NC(=O)c2cncc(Br)c2)c1	-39%	4%	3%	-2	-3%	24%
CC1CCCC(C)N1C(=O)COC(=O)/C=C/c1ccc(Br)o1 (stereo unspecified)	x	u	20µM*	u	x	u
COc1ccc(-c2nc3ccccc3c(=O)n2Cc2ccc(CNC(=O)CO)cc2)cc1COc1ccc(NC(C)=O)cc1	x	x	79µM*	x	x	x
O=S(=O)(c1ccc(C(F)(F)F)cc1)N1CCN(S(=O)(=O)c2ccc3c(c2)OCCO3)CC1	x	x	-14%	x	x	x
CCC(C)Sc1nnc(CSc2nc(C)cc(C)n2)n1C (stereo unspecified)	4%	-3%	-11%	-3	-7%	5%
CCOC(=O)NNc1ccc(C(F)(F)F)cn1	1%	1%	10µM*	3	-1%	12%
COc1ccc(S(=O)(=O)N2CCN(Cc3cccc(OC)c3OC)CC2)cc1	-11%	-7%[2.29 µM]	-9%	3	x	21%
CN(C)CCCN(C(=O)c1cc2cc([N+](=O)[O-])ccc2s1)c1nc2cc3c(cc2s1)OCCO3	u	-11%	u	-69*	x	-33%
N#CC1=C(N)OC2=C(C(=O)CC(c3ccco3)C2)C1c1ccc(OCc2c(F)cccc2Cl)cc1 (stereo unspecified)	71µM*	-22%	u	-17	-19%	-15%
CCOc1ccc(-n2c(=O)c3c(C)c(C)sc3n(Cc3ccccc3C)c2=O)cc1	3%	x	-12%	x	x	12%
Cc1ccc2occ(C3NC(C(=O)O)CS3)c(=O)c2c1 (stereo unspecified)	50µM*	-7%	4%	-1	u	44%
CCCCc1nn2c(=O)cc(COC(=O)c3ccccc3NC(=O)c3cccc(C)c3)nc2s1	-1%	x	-12%	x	x	7%
Fc1ccccc1C1CC(c2ccco2)=Nc2ccccc2S1 (stereo unspecified)	u	x	u	0	28µM*	-11%
Cn1c(=S)[nH]c2cc(C(=O)N3CCN(C(=O)c4ccccc4)CC3)ccc2c1=O	x	x	79µM*	x	x	47%
COCCn1c(=NC(=O)c2ccc(S(=O)(=O)N3CCc4ccccc4C3)cc2)sc2cc(S(N)(=O)=O)ccc21	6%	-9%	-9%	u	4µM*	22%
O=C(COC(=O)c1cnccn1)Nc1ncc(Cl)cc1Cl	50µM*	u	u	u	x	-15%
O=C(Nc1nnc(-c2ccc(Cl)cc2)o1)Nc1ccccc1Cl	-4%[57.1 µM]	-2%	-12%	-4	u	42%
O=C(O)C/C(=C\c1ccc(N2CCOCC2)c([N+](=O)[O-])c1)c1nc2ccccc2s1	50µM*	-8%	-9%[11.4 µM]	-54*	-8%	-6%
COC(=O)C1=C(C)N(CCCC(=O)O)C(=O)NC1c1ccc([N+](=O)[O-])cc1 (stereo unspecified)	x	x	-16%	-101*	x	28%
CC(=O)Nc1cccc(Nc2nc3ccccc3n3c(C)nnc23)c1	-1%	x	-9%	x	x	34%
c1ccc(-c2cc(-c3ccccc3)ncn2)cc1	x	x	36%	13	x	68%
S=c1[nH]nc(-c2cc(-c3ccco3)[nH]n2)n1-c1cccc2ccccc12	40µM*	u	89µM*	x	-6%	u
O=C(C1=C(O)C(=O)N(CCN2CCOCC2)C1c1cccc(Br)c1)c1cccs1 (stereo unspecified)	-9%	x	-9%	1	x	69%
SMILES	BAZ2B inh	L3MBTL1 inh	JMJD2A Tudor	PI5P4Ka inh	KDM4E inh	HP1b chromo inh
CN(C)/C=C1/C(=O)N(c2ccc([N+](=O)[O-])cc2)N=C1c1ccccc1	-34%	-3%	x	x	u	x
CSc1ncc(C(=O)NCc2ccc(C)cc2)c(C)n1	2%	x	-8%	x	x	12%
CNc1oc(Cc2cccc3ccccc23)nc1C#N	u	-8%	-29%	x	-7%	1%
Nc1nc(Sc2ccc([N+](=O)[O-])c3nonc23)c2[nH]cnc2n1	x	x	28µM*	-84*	x	8.9µM*
O=C(O)c1ccc(N2CCCCC2)cc1O	-5%	2%	-8%	-7	1%	37%
O=C(OC1Cc2c(O)cc(O)cc2OC1c1cc(O)c(O)c(O)c1-c1c(C2Oc3cc(O)cc(O)c3CC2OC(=O)c2cc(O)c(O)c(O)c2)cc(O)c(O)c1O)c1cc(O)c(O)c(O)c1 (stereo unspecified)	x	x	x	x	11µM*	x
COc1ccc(NC(=O)N2CCc3c(sc4c3CCCC4)C2c2ccccc2OC)cc1 (stereo unspecified)	-39%	x	-30%	x	x	1%
CCOc1ccc(CNC(=O)CSc2nnc(C)c3c(C)n(-c4ccc(Cl)cc4)nc23)cc1	1%	x	-8%	x	x	39%
Cc1cccc(NC(=O)C2C3C=CC(O3)C2C(=O)O)c1 (stereo unspecified)	4%	0%	x	x	x	x
C=CCn1c(N)c(C(=O)NCc2ccco2)sc1=S	u	2%	-25%	x	7%	u
COC(=O)c1ccc2nc(C)cc(Nc3ccc(N(C)C)cc3)c2c1	40µM*	u	u	9	-8%	-5%
O=C(COc1ccccc1/C=C1\SC(=O)NC1=O)Nc1ccccc1	x	x	-23%	u	-2%	2%
CCc1c(C)c(C#N)c2nc3ccccc3n2c1Nc1cccc(C(F)(F)F)c1	-4%	x	-11%	x	x	29%
CCC(Oc1ccccc1)C(=O)Nc1nnc(S(=O)(=O)N(CC)CC)s1 (stereo unspecified)	-17%	x	u	x	x	22%
CCN1C(=O)C(C(=O)c2ccccc2)SC1=S (stereo unspecified)	56µM*	-28%	56µM*	-2	-11%	-37%
CC(=O)N1CCOc2cc(S(=O)(=O)N(C)Cc3ccccc3)c(Cl)cc21	-3%	x	-14%	x	x	41%
CCN(CC)c1ccc(C(=O)OCC(=O)N2CCN(c3ccccc3)CC2)cc1	-37%	7%	4.5µM*	-3	3%	12%
Cc1cc([N+](=O)[O-])nn1CC(=O)N/N=C/c1ccccc1Br	-8%	-7%	-11%	2	6%	9%
CCCC(=O)Nc1nc2ccc(OC)cc2s1	30%	6%	-5%	-2	-2%	28%
COc1ccc(CCNC(=O)c2nnn(CC(=O)Nc3cccc(F)c3)c2N)cc1OC	50µM*	10%	u	8	-10%	3%
CCc1ccc(CN(Cc2ccco2)C(=O)c2ccc(OC)cc2)cc1	32%	x	-10%	x	x	79%
O=C(C1=C(O)C(=O)N(CCN2CCOCC2)C1c1ccc([N+](=O)[O-])cc1)c1cccs1 (stereo unspecified)	-7%	x	45µM*	4	x	23%
CC(=O)c1ccc2c(c1)C1C=CCC1C(c1cc3c(cc1Br)OCO3)N2 (stereo unspecified)	-32%	u	-31%	-7	x	10%
O=C(N/N=C\c1cccc([N+](=O)[O-])c1O)C1COc2ccccc2O1 (stereo unspecified)	35µM*	-15%	u	-69*	u	11%

Screening results deposited in PubChem by National Center for Advancing Translational Sciences (NCATS).
